Measured values as given in PubChem BioAssay AID504861 (Broad Institute, 2011).
Among all 1,200 compounds or so, about 290 (24%) were called active. Inconclusive results (about 3%) are left out. A selection follows. Entries with a potency or affinity are not part of this list. A number with no mark means an inactive call.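 The calls were made as follows: active = compounds lowering cell viability signal with fitted half-maximal concentration at most ten times their highest tested concentration; inconclusive = flat fit with 30 to 70% signal loss, or poor fit; inactive = the rest.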

experiment: cytotoxicity in HEK293T cells – cell-based, CellTiter-Glo luminescence, cherry-picks, cytotoxicity control for LMP1 NF-kB inhibitor project, dose response (AID 504861); conditions: HEK293T viability, CellTiter-Glo ATP luminescence, 48 h; series mostly up to 26 µM; activity change, negative = cytotoxicity: at the top concentration

SMILES | activity change, negative = cytotoxicity [%]
CCn1c2ccccc2c2cc(/C=N/NC(=O)c3ccncc3)ccc21 | 10.8
COc1ccc(CCNC(=O)c2nnn(-c3ccc4c(c3)OCCO4)c2N)cc1OC | -3.16
CNS(=O)(=O)c1cccc(C(=O)OCC(=O)c2ccc3c(c2)OCCO3)c1 | 4.41
O=C(c1noc2c1CCCC2)N1CCCCC1 | 2.78
CC[C@H]1OC(=O)[C@H](C)[C@@H](O[C@H]2C[C@@](C)(OC)[C@@H](O)[C@H](C)O2)[C@H](C)[C@@H](O[C@@H]2O[C@H](C)C[C@H](N(C)C)[C@H]2O)[C@](C)(O)C[C@@H](C)C(=NOCOCCOC)[C@H](C)[C@@H](O)[C@]1(C)O | 1.19
COc1cc2c(cc1OC)-c1cc(Nc3ccc4c(c3)OCCO4)nc(=O)n1CC2 | 35.8
Cc1nc2ncccn2c1-c1csc(Nc2ccccc2)n1 | 3.33
CCOC(=O)C1=C(C)NC(C)=C(C(=O)OCC)C1c1cn(-c2ccccc2)nc1-c1ccco1 | 9.17
COCCn1c(SCCN2CCOCC2)nc2c1c(=O)[nH]c(=O)n2C | -5.1
Cc1cccc(NC(=O)c2cnc3ccccn3c2=O)c1 | 11.3
CC(C)c1nnc(NC(=O)c2ccc(N3C(=O)CCC3=O)cc2)s1 | 9.62
COc1ccc(-n2c(SCC(=O)Nc3cc(C)on3)nc3c(c2=O)SCC3)cc1 | 6.53
COc1ccc(/C=N/N=C/c2ccc(OC)c(OC)c2)cc1OC | 13.3
COc1cc(/C=C2/SC(=S)N(Cc3ccccc3)C2=O)ccc1OCC(=O)O | 1.52
CCOCCCn1c(=S)[nH]c2ncccc2c1=O | 21.6
O=c1c2c(nc3c(-c4ccc(Cl)cc4)c[nH]n13)CCCC2 | -9.92
CC(=NNC(=S)N1CCCCCC1)c1cccc2cccnc12 | -5.32
CC1=C(CC(=O)O)c2cc(F)ccc2C1=Cc1ccc(S(C)(=O)=O)cc1 | 0.041
COc1ccc(OC)c(CCNC(=O)CCn2nc(C)c3c(C)n(-c4ccccc4)nc3c2=O)c1 | 3.9
COCCn1c(C)cc(C(=O)COC(=O)C23CC4CC(CC(O)(C4)C2)C3)c1C | 3.31
CC1CCc2nc(N)c(C#N)c(-c3cccnc3)c2C1 (configuration not stated) | -2.74
N#CCN(N=Nc1ccccc1)c1ccccc1 | -6.12
CC(NC(=O)CCOc1ccccc1)c1ccccc1 (configuration not stated) | 1.19
C[C@@H](OC(=O)c1[nH]cnc1C(=O)N1CCc2ccccc2C1)c1ccccc1 | -0.366
COc1cccc(-c2nnc(NC(=O)c3ccc(S(=O)(=O)N(CC(C)C)CC(C)C)cc3)o2)c1 | 1.48
CCn1c2ccccc2c2cc(/C=N/n3cnnc3)ccc21 | -7.83

SMILES | activity change, negative = cytotoxicity [%]
C=CC[N+](C)(C)C/C(Cl)=C(\Cl)c1ccccc1 | 7.76
O=[N+]([O-])c1ccc(Cl)c(S(=O)(=O)NCC2CCCO2)c1 (configuration not stated) | 6.06
c1ccc2c(-c3ccncc3)c[nH]c2c1 | -0.974
COc1cc(/C=N/NC(=O)c2cc(C34CC5CC(CC(C5)C3)C4)[nH]n2)ccc1O | 3.92
Oc1ccccc1C=NN=Cc1c(O)ccc2ccccc12 | 3.24
CCn1c2ccccc2c2cc(/C=N/NC(=O)c3cc(O)cc(O)c3)ccc21 | -8.8
Cc1ccccc1CC(=O)NCc1cccnc1 | -5.15
c1nc(NCc2ccc3c(c2)OCO3)c2cc(-c3ccoc3)ccc2n1 | -11.3
Oc1c(N=NC(=S)Nc2ccccc2F)c2ccccc2n1Cc1ccccc1F | 12
CCS(=O)(=O)c1nnnn1-c1ccccc1S(C)(=O)=O | -0.286
O=C1c2ccccc2C(=O)c2cc(N3CCCCC3)ccc21 | -5.57
CC(C)c1cc(NC(=O)c2ccccc2)cc(C(C)C)c1O | 3.11
O=C(NC(c1ccc(Cl)cc1)c1cc(Cl)c2cccnc2c1O)c1cccnc1 (configuration not stated) | 15.2
Nc1cc2ccncc2c2ccccc12 | -17.4
CC1=C(C)C(OCCCl)N(c2cc(O)c(Cl)cc2F)C1=O (configuration not stated) | 11.4
Cc1ccc(N2CCCCn3c2nc2c3c(=O)n(CC(=O)O)c(=O)n2C)cc1 | 5.91
Nc1ncnc(N2CCc3ccccc32)c1[N+](=O)[O-] | 5.71
COc1ccc(-c2cc3c(=O)n(CC(=O)NCCCN4CCN(Cc5ccccc5)CC4)ncn3n2)cc1 | -1.47
Cc1ccccc1C(=O)N1CCN(c2ccc(NC(=O)c3cccs3)cc2)CC1 | 12.1
COc1nc(Nc2nc3ccccc3c(=O)[nH]2)nc2ccc(C)cc12 | 6.13
COc1ccc2cc3c(N)nn(C(=O)c4ccccc4[N+](=O)[O-])c3nc2c1 | -10.9
O=C(O)c1c2c(nc3ccccc13)/C(=C/c1ccc(O)cc1)CC2 | 11.7
Cc1nn(CCCC(=O)Nc2cccnc2Cl)c(C)c1[N+](=O)[O-] | 1.66
COCCN1Cc2cccc(C(=O)N3CCN(c4cc(C)ccc4C)CC3)c2C1=O | -7.98
CCOC(=O)[C@H]1[C@H]2COc3ccc(OC)cc3[C@@H]2N2C(=O)CN(C)C(=O)[C@@]12C | 0.991
CCn1nc(C(=O)Nc2nc(-c3ccccn3)cs2)c2ccccc2c1=O | 5.64
